# Measurements from PubChem BioAssay (EPA / NIEHS).
# Values joined by “and” are separate entries in the source; they are usually repeats but may differ in a detail not shown here. Identical values can stand only once. Active and inactive are the calls of the source. How the source made its calls: active means hit-call score of the fitted dose curve at least 0.9, where 1 is the maximum; inactive means score below 0.9.
# Read-out: Thrombomodulin, THBD (gene 7056)
# Assay: BSK_3C_Thrombomodulin: BioMAP Diversity Plus: 3C Assay for Thrombomodulin Biomarker Activity (AID 2283029)
# Settings: primary human endothelial cells (HUVEC); actives raise or lower the signal
# Description: BSK_3C is a cell-based, multiplexed-readout assay that uses umbilical vein endothelium, a human vascular primary cell, with measurements taken at 24 hours after chemical dosing in a 96-well plate.BSK_3C_Thrombomodulin is an assay component measured in the BSK_3C assay. It measures Thrombomodulin antibody related to regulation of gene expression using ELISA technology.Data from the assay component BSK_3C_Thrombomodulin was analyzed into 1 assay endpoint. This assay endpoint, BSK_3C_Thrombomodulin, was analyzed with bidirectional fitting relative to DMSO as the negative control and baseline of activity. Using a type of binding reporter, gain or loss-of-signal activity can be used to understand changes in the signaling as they relate to the gene THBD. Furthermore, this assay endpoint can be referred to as a primary readout, because this assay has produced multiple assay endpoints where this one serves a signaling function. To generalize the intended target to other relatable targets, this assay endpoint is annotated to the gpcr intended target family, where the subfamily is rhodopsin-like receptor.
# The levels of cell surface (or secreted, indicated by the prefix "s") biomarker endpoints were measured by ELISA. Overt cytotoxicity to cells in confluent adherent cultures (all systems other than the BT system) was assessed by measuring total protein levels using sulforhodamine B (SRB) staining in parallel cultures at the time of biomarker measurements, indicated as SRB endpoints. For proliferation assays for adherent cell types, individual cell types are cultured at sub-confluence and relative cell numbers quantified by SRB staining at time points optimized for each system (48 h: 3C and CASM3C systems; 72 h: BT and HDF3CGF systems; 96 h: SAg system). SRB was performed by staining cells with 0.1% SRB after fixation with 10% TCA and reading wells at 560 nm.Viability and proliferation of PBMC (T cells) was quantified by Alamar Blue reduction for the SAg and BT systems. For PBMC viability (referred to as PBMC Cytotoxicity within the assay endpoint names), cells were plated (75,000/well in a 96-well plate) and then chemical samples added for 1 h before addition of activators, SEB and TSST-1 (20 ng/mL final concentration each). Cells were incubated for 90 h. Then, Alamar Blue (20 uL/well) (Invitrogen, Cat DAL1100) was added for 6 h, and the plates were read with a fluorescence microplate reader at 546/580 nm (excitation/emission). For PBMC proliferation, cells were plated and activated as above but incubated for only 16 h prior to addition of Alamar Blue. Plates were read after 6 h.
SMILES,outcome,AC50
O=[N+]([O-])c1ccc(Cl)cc1,inactive,
O=c1[nH]c(Cl)c(Cl)cc1Cl,inactive,
COCC(=O)N(c1c(C)cccc1C)N1CCOC1=O,inactive,
Nc1ccc(-c2ccc(N)c(N)c2)cc1N,inactive,
O=S(=O)(c1ccccc1)c1ccccc1,inactive,
CC(C)(c1cc(Cl)c(O)c(Cl)c1)c1cc(Cl)c(O)c(Cl)c1,,20 µM (active)
[Cd+2].[Cl-].[Cl-],inactive,
CC(C)COP(=O)(OCC(C)C)OCC(C)C,inactive,
N#CCCCCC#N,inactive,
O=c1c2ccccc2c(=O)c2c1cc(Cl)c1[nH]c3c([nH]c12)c(Cl)cc1c(=O)c2ccccc2c(=O)c13,inactive,
Clc1ccc(-c2ccccc2)cc1,inactive,
COC(C)(C)CCC[C@H](C)C/C=C/C(C)=C/C(=O)OC(C)C,inactive,
CNC(=O)Oc1cc(C)c(SC)c(C)c1,inactive,
C=CCN(CC=C)C(=O)C(Cl)Cl,inactive,
O=C(O)CCCc1ccc(N(CCCl)CCCl)cc1,inactive,
CCC(C)c1cc([N+](=O)[O-])cc([N+](=O)[O-])c1OC(=O)C=C(C)C (stereo not drawn),inactive,
COc1ccc(CO)cc1,inactive,
CCc1cc(C)cc(CC)c1-c1c(OC(=O)C(C)(C)C)n2n(c1=O)CCOCC2,inactive,
O=C(CCl)c1ccccc1,inactive,

SMILES,outcome,AC50
CC1(C)[C@H](C(=O)O[C@H](C#N)c2cccc(Oc3ccccc3)c2)[C@@H]1C=C(Br)Br,inactive,
CC(C)CCCCCCCOP(=O)(Oc1ccccc1)Oc1ccccc1,,20 µM (active)
CCCC[N+](CCCC)(CCCC)CCCC,inactive,
O=C1C(Cl)=C(Cl)C(=O)C(Cl)=C1Cl,,5.02 µM (active)
O=C1C=CC(=O)C=C1,inactive,
Oc1cc(Cl)ccc1Cl,inactive,
CC(=O)/C=C/c1ccccc1,inactive,
O=[N+]([O-])C=Cc1ccccc1,inactive,
Oc1ccc(C2(c3ccc(O)cc3)c3ccccc3-c3ccccc32)cc1,,5.01 µM (active) and 11.3 µM (active)
CCCOC(=O)c1ccccc1C(=O)OCCC,inactive,
CC(C)(C)C(=O)CCl,inactive,
c1ccc(Nc2ccc3ccccc3c2)cc1,inactive,
O=P1(NCCCl)OCCCN1CCCl (stereo not drawn),inactive,
C=CC(=O)OCC(CC)CCCC (stereo not drawn),,3.97 µM (active)
CCCCCCCCCCCC#N,inactive,
CC(C)CCCCCCCOC(=O)c1ccccc1C(=O)OCCCCCCCC(C)C,inactive,
O=[N+]([O-])O,inactive,
Cc1ccc(OP(=O)(Oc2ccc(C)cc2)Oc2ccc(C)cc2)cc1 (tested in a mixture with another compound),,3.59 µM (active)
CC(C)(C)C(O)C(Oc1ccc(-c2ccccc2)cc1)n1cncn1 (stereo not drawn),inactive,
